This is a sample that favours compounds with a hit; in the whole collection about 4.2% have one here.
Mito fusion act: qHTS Assay for Small Molecule Inhibitors of Mitochondrial Division or Activators of Mitochondrial Fusion | hit rate 0.23% among 320,000 | AID 485298, 2010 | S. cerevisiae fusion-defective mutant growth rescue, CellTiterGlo 48 h | Potency, µM (doses to about 46.1 µM), without a hit: at the highest dose growth rescue (activation), actives largely listed as activators; note: % of control where 0% means no effect; nearly all actives have a fitted effect of over 45% in size
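Compounds are tested for their ability to restore growth of mitochondrial fusion-defective yeast strains at non-permissive 37C in YPEG medium over 48 hours. Viability is quantified by luciferase luminescence.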
A-T KAP1 phos: qHTS Assay for Identifying a Potential Treatment of Ataxia-Telangiectasia; F2112 A-T fibroblasts, KAP-1 phosphorylation AlphaLISA; neocarzinostatin DNA damage 30 min before lysis; Potency, µM (top dose mostly 57.5 µM), for inactives: top-dose activation, most hits filed as activators; hit rate 0.19% among 320,000; note: % of control where 0% means no effect; nearly all actives have a fitted effect of over 45% in size
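ATM-like activity read as KAP-1 phosphorylation via AlphaLISA donor/acceptor antibody pairs after lysis and 6 hr at 25C. Cells were ATM-null patient fibroblasts (F2112, hTERT), dosed 60 min, then exposed to the DSB inducer NCS for 30 min.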
a7 integrin act: qHTS for Activators of Integrin-Mediated Alleviation for Muscular Dystrophy; hit rate 0.064% among 350,000; Potency, µM (top dose mostly 38.3 µM), for inactives: at the top dose activation, usual class: activators; alpha7betagal myoblasts, beta-gal FDG fluorescence, 48 h;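 note: 100% = response of the positive control SU9516; nearly all actives have a fitted effect of over 60% in size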
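Alpha7betagal+/- myoblasts (passage 13) were plated 16-24 hr, then exposed to compounds (1:260 dilution of DMSO stock) for 48 hours at 37C. After MPER lysis, β-galactosidase reporter activity was read as FDG fluorescence (ex 480/em 540) after 30 minutes.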
SW480 rerep: A quantitative high throughput screen for small molecules that induce DNA re-replication in SW480 colon adenocarcinoma cells. AID 624297, 2012. SW480 DNA re-replication, Hoechst DNA content imaging, 48 h. hit rate 1.8% among 340,000. Potency, µM (titrated, usually from 46.1 µM), without a hit: top-dose re-replication activation, most hits filed as activators; note: % of control where 0% means no effect; nearly all actives have a fitted effect of over 55% in size
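Treated cells incubate 48 hr (37 C, 5% CO2), are stained 40 min with Hoechst, and nuclear fluorescence is enumerated; a rise in nuclei with high DNA signal marks re-replication.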
MCF10A rereplic: A quantitative high throughput screen for small molecules that induce DNA re-replication in MCF 10a normal breast cells; MCF 10A DNA re-replication, Hoechst nuclear intensity, 48 h; Potency, µM (titrated, usually from 46.1 µM), for the others: top-dose activity, positive = re-replication, hits mostly activators; hit rate 2.9% among 350,000; AID 624296, 2012; note: % of control where 0% means no effect; nearly all actives have a fitted effect of over 50% in size
The depositor's hits bear a star; ? = inconclusive; nt = no result shown; ! = not confirmed by another sample; [ ] = another dose, or the depositor's remark. Calls come from the whole dose curve; as a rule, active = well fitted activation curve with a large enough effect; inconclusive = small, poorly fitted or top-dose-only effect; inactive = no such curve, though single readings can be large or run the other way. Potency is the fitted concentration of half-maximal effect.

SMILES	Mito fusion act	A-T KAP1 phos	a7 integrin act	SW480 rerep	MCF10A rereplic
CC(=O)Nc1ccc(NC(=O)C(C)OC(=O)C(C)SCC(=O)Nc2ccc(C)cc2)cc1 (stereo not drawn)	2.7%	nt	8.2%	-1.5%	0.3%
O=C(c1ccco1)N1CCN(Cc2cc(=O)c(OCc3ccc(F)cc3)co2)CC1	-2.8%	8.0%	-6.2%	-39.8%	29.3%
Oc1cccnc1SCc1ccccc1	-3.2%	-6.6%	24.7%	-1.5%	-2.3%
COC(=O)CC(c1ccc(F)cc1)n1c(C)ccc1C (stereo not drawn)	1.3%	-4.2%	0.0%	8.6%[1.84 µM]	23.1µM*
CCCN1CCN(CCCNC(=S)Nc2ccc3nc(N4CCN(CC)CC4)cc(C)c3c2)CC1	-0.7%	-5.8%	-46.4%	2.7%	15.7%
COc1cc(N=c2ssnc2Cl)c(OC)cc1Cl	4.3%	0.5%	25.0%	?	20.6µM*!
Nc1nc(CN2CCCCCC2)nc(Nc2ccccc2)n1	2.9%	2.5%	-12.4%	-6.1%	9.7%
COc1ccc(CCNC(=O)CSc2nnc3ccc(-c4ccccn4)nn23)cc1	11.7%	7.9%	-12.6%	-4.5%	1.8%
COc1ccc(Nc2c3c(nc4ccccc24)CCC3)c(OC)c1	-3.3%	-10.0%	?	?	?
O=C(CCCN1C(=O)/C(=C/c2ccc(F)cc2)SC1=S)NCCCn1ccnc1	-0.1%	-7.8%	-33.0%	-14.2%	20.6µM*
CSCCC(NS(=O)(=O)c1ccccc1)C(=O)Nc1nccs1 (stereo not drawn)	1.3%	-1.0%	11.5%	-61.8%	-14.1%
COc1cc(CNC(C)(C)CO)cc(Br)c1OCc1ccc(Cl)cc1Cl	-18.0%	4.4%	-48.9%	17.8%	18.4µM*
O=[N+]([O-])c1cccc(N/N=C/c2cccc(O)c2O)c1	2.7%	-12.1%	-21.1%	?	-4.9%
Cc1cccc(NC(=S)/N=C(\N)Nc2nc(C)c3cc(C)ccc3n2)c1	18.4%	-0.6%	5.9%	?	16.9%
COc1ccc(CCN2C(=O)C=CC2=O)cc1OC	nt	nt	-5.1%	7.31µM*	4.61µM*
CCN(CC(=O)NNC(=O)c1ccccc1)Cc1ccc(OC)c(F)c1	nt	3.4%	-1.4%	-3.9%	-0.6%
Cc1ccc(C)c(N2CCN(C(=O)CCc3nc(-c4ccccc4Br)no3)CC2)c1	nt	-2.5%	0.0%	-4.0%	?
Cc1ccc(NC(=O)CSc2nc(-c3ccco3)cc(C(F)(F)F)n2)cc1C	-3.8%	nt	-13.9%	2.59µM*	1.16µM*
Cc1nn(Cc2ccc(C(=O)Nc3ccccc3F)cc2)c(C)c1Cl	?	5.4%	-21.0%	-7.3%	23.1µM*
Cc1ccc(N(C(=O)CCl)C(C(=O)NC2CCCCC2)c2cccnc2)cc1C (stereo not drawn)	0.3%	2.0%	-68.4%	?	7.31µM*
CCn1cc(/C=C/c2cc[n+](C)cc2)c2ccccc21	7.8%	3.16µM*	-67.3%	?	16.4µM*
Cc1cc(C)c(S(=O)(=O)Nn2cnnc2)c(C)c1	-0.7%	2.4%	4.9%	-4.4%	0.8%
O=C(NC1CCCC1)c1ccc(Cl)s1	-1.6%	3.1%	44.8%	21.5%	0.9%
CSc1ccc(CN(C)C(=O)COc2ccc(C(=O)c3ccccc3)cc2)cc1	29.2%	3.5%	16.7%	?	13µM*
O=C(N/N=C/c1ccccc1OC(=O)c1ccc2c(c1)OCO2)c1ccccc1	-0.1%	1.9%	-17.1%	?	20.6µM*
SMILES	Mito fusion act	A-T KAP1 phos	a7 integrin act	SW480 rerep	MCF10A rereplic
Cc1ccc2cc(CN(c3ccccc3C)S(=O)(=O)c3ccccc3)c(=O)[nH]c2c1	-0.5%	-1.5%	10.1%	20.6µM*	?
COc1cc(/C=C2\CCCc3c2nc2ccccc2c3C(=O)O)cc(OC)c1O	-2.3%	1.5%	11.1%	25.9µM*	-2.3%
C[C@]12CC[C@@H]3c4ccc(O)cc4CC[C@H]3[C@@H]1CCC2=O	5.8µM*!	24.6%	nt	11.9%	12.4%
Cc1cccc(C)c1NC(=S)NC(=O)CCc1ccccc1	-1.1%	9.0%	9.4%	3.26µM*	?
CCOc1ccc(S(=O)(=O)N2CCCCC2)cc1NC(=O)c1c(CC)noc1C	5.0%	10.1%	19.5%	-21.5%	-1.0%
NN=C1c2ccccc2C(=O)C1C(=O)C(c1ccccc1)c1ccccc1 (stereo not drawn)	nt	nt	-11.6%	4.2%	11.6µM*
Cc1c(C)n2c(SCC(=O)Nc3cccc4ccccc34)nnc2[nH]c1=O	3.4%	-5.7%	-22.1%	23.1µM*	15.5%
CCOC(=O)CN1C(=O)N[C@@H](c2ccc(Br)cc2)C(C(=O)OC)=C1C	17.6%	38.7%	25.7%	-18.9%	1.6%
COC(=O)c1[nH]c2c(c1C)C(=O)CC(c1cccs1)C2 (stereo not drawn)	-5.2%	-4.0%	?	?	2.06µM*
COc1ccc(Cl)cc1NC(=O)CN(C)C(=O)C1CCN(C(=O)Nc2ccccc2)CC1	-0.8%	5.3%	-8.5%	0.7%	-3.8%
C[C@@H]1CN([C@H](C)CO)C(=O)c2cc(Br)cnc2O[C@@H]1CN(C)Cc1ccc(F)cc1	nt	nt	-11.1%	nt	nt
NC(=O)CCCCC1CCSS1 (stereo not drawn)	nt	nt	nt	-4.0%	6.5%
CN1C(C(=O)NCC2CC2)CC2Cn3c(nc4cc(Cl)c(Cl)cc43)C21 (stereo not drawn)	-36.5%	35.5µM*	0.1%	12.1%	5.2%
Cc1ccc(Cn2c(=N)n(CC(=O)c3ccc([N+](=O)[O-])cc3)c3ccccc32)cc1	0.9%	2.6%	-32.1%	?	9.2µM*
COc1ccc(CNC(=O)CCSc2nc(-c3ccc4c(c3)OCO4)cc(C(F)(F)F)n2)cc1	1.4%	12.4%	25.9%	?	20.6µM*
COc1ccccc1OCc1ccc(C(=O)Nc2ccc(Cl)cn2)o1	-1.7%	-0.9%[11.5 µM]	4.0%	-32.7%	?
CN(C)C1=NC(=O)/C(=C/c2ccc(-c3ccc(S(N)(=O)=O)cc3)o2)S1	2.2%	-4.8%	nt	nt	nt
Cc1cc2ccccc2n1CCNC(=O)c1ccc(S(=O)(=O)N2CCOCC2)cc1	-1.1%	-3.5%	-27.3%	16.4µM*	3.66µM*
CC(=O)Oc1ccc(/C=C2/SC(=S)N(Cc3ccccc3)C2=O)cc1	?	9.8%	10.8%	-36.5%	3.26µM*
CN1C=CC(=O)[C@@H](O)[C@H]1c1ccccc1Br	nt	nt	8.5%	-1.9%[9.22 µM]	-14.5%
Cc1nn(C)c(C)c1C1Nc2ccccc2C(=O)N1O (stereo not drawn)	-2.4%	-0.5%	-11.2%	-8.2%	7.5%
